# Measurements: the supplement of paper PMC6555819
# Tested on: PPARg:RXRa 90nM:30nM, anti-RXR (NR concentration 90 nM, RXRa partner concentration 30 nM)
# Test: PBM binding z-score (relative to random genomic background probes); higher = stronger binding; sequences stand for … in GC…GCGATTGACAGCGTAGAATGAAGG
# In short: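 Custom Agilent 4×180K protein-binding microarrays carried double-stranded probes, each with a 34-nt variable region. These regions held direct-repeat seeds, single-nucleotide variants, half-site ablations and random human genomic background sequences. Ligand-free nuclear receptor dimers were incubated on the arrays for 1 h, antibodies against each partner (one per run) detected binding, and scanned fluorescence was regression-normalized. Binding z-scores take the random background probes as reference.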
row,Sequence,PBM binding z-score
1,TCTTGTAGATCACGCAGGTTAAGAAAGCCTGAGT,1.89
2,TCTAGCAGGCCAGAAGGTCACTCAAGAGGTACGG,2.71
3,TTACCAAGGTGAAATGTCGTTGATGCACGCCTTG,3.36
4,CCTTACGGGTCACTTCAGGTTATAGCATCGGAGT,2.2
5,CCTATCAGGCCAGGGTCACTCAAGCATTTCGCTT,0.886
6,AGAATGAGGTTAAGATCAGGTAAACAGAATACAT,1.75
7,AGAATGACGTTACCAAAGATCAGGGAAACGCTTG,0.17
8,ATCGAAAGGTCGAAGATGAGTATACCCACCCGAA,1.8
9,TCGAGTAGGTTAGGGGCATTAAGAATGGCGTCGA,1.98
10,TAGCCTAGGTCATTCAGGGGCCAGTATCGAAAGC,0.958
11,CCAGACAGGTGAGAAGGTAACGCAGCCTCGATTA,0.809
12,CCTCGGAGGACAGAAGGTCAGAGCTGTCCGCTTT,-0.00592
13,CGAACTAGGTCATTGATAGGACAGTGAATAGTAA,5.56
14,GATACAGTGTCAGCTAGAGGCCAGAGTATGGAAA,-0.224
15,GATACACGGTCAGCTAGAGGCCAGAGTATGGAAA,-0.205
16,GCAGACAGGTGAAACGCGGGTAACTCAGGGTGGC,-0.458
17,GCTTGTTGATCAAGGTTAAGAAAGACTAAGCTAA,0.472
18,ATATGTAGGTTATCGGGTCCTTCAGTTTGCGCAT,3.45
19,CCTACTGGGCCATCATGTCATTGATATCAACGTT,1.35
20,ATCGGAAGGTCGTGAGGTGAGTATACAGAAAGGC,0.932

row,Sequence,PBM binding z-score
1,TTACCAAGGTGAGCTAAGGTCGTTGATCCAACTC,0.771
2,CCTGCTAGGCCAATGGTCAGCTAAAGCAGCTCGC,1.6
3,CGTTCAAGGTCAATGCTAGGTCAGTGAAAGCATT,3.91
4,ATCGAAAGGTCGAAGGTGGGTATACCCACCCGAA,2.77
5,CGTCCAAGGTCAAGGTTAGTGAAAGAGACTCGAA,4.2
6,TCATATTGGTAAAAGGTGAAAGTCGGTGTGGTAA,6.18
7,GATACAGGGTTAGCTAGAGGCCAGAGTATGGAAA,-0.205
8,CGAACTAGCTCATCCAGGACAGTGAATACATTGA,0.154
9,CGTCCAAGGTCAAGGTCAGCGAAAGAGACTCGAA,5.28
10,CCTACTGGGCCAGGGTCATTGATCAGTCAAAGCA,2.87
11,AGAATGAGGTAATTAAGATCAGGGAATTGCGGTC,-0.0571
12,CGTCAAAGTGCAACTAAGGTAACGTAAAGCACGC,0.977
13,TAGCCTAGGTCATTGGGCCGGTATAGTACGCATC,1.53
14,TCATATAGGTAAAGGTTAAAGTCGAACGATATGA,5.73
15,TCTTGTAGATCAACAGGAGGTTAAGGAAGATCGA,1.68
16,AATTACGGGTCAACGAGGTTATAGCACGCGTATA,5.1
17,CTCGAAAGGTCGTGCACAGGTGAGTATACCAAAC,3.05
18,TCTCGGACGACACGAAGGTCAGAGCTTTCCAGAG,2.15
19,ACTAGCAGGCCAAGGTTGGGTCACTCAAACAAAG,0.491
20,TTACCAAGGTGTAAGGTCGTTGATGCACGCCTTG,3.46
